Compound activity as filed in PubChem BioAssay.
Pf growth 96h = P. falciparum growth inhibition at 96 hour, primary screen for plastid delayed-death inhibitors. P. falciparum luciferase reporter growth, 96 h. Potency, µM (top dose mostly 28.7 µM), for the others: at the top dose activity change, negative = inhibition, most hits filed as inhibitors. actives 6.9% (n = 320,000). AID 504834; further: potency means the concentration at half of the fitted maximal effect; on the % scale 0 is the no-effect control and ±100 the full control effect
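Luminescence readout: decreased luciferase signal marks inhibited growth of reporter-expressing P. falciparum in infected red cells (2% hematocrit, 0.05% parasitemia final), exposed to compound two generations (96 h, 37 C, 5% CO2).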
Shiga toxin inh = Shiga toxin inhibition; actives 9.2% (n = 290,000); Vero cells, Shiga toxin protein synthesis inhibition reporter; inhibition, % at 38.7 µM; in the data active means inhibition mostly above about 28%, no sharp cut-off; inactive means mostly below about 43%; further: 0% is about no effect
Cycloheximide cs = counter-screen for Shiga toxin inhibitors: cycloheximide protein synthesis inhibition | cell reporter, cycloheximide protein synthesis inhibition counterscreen | max response, % | actives 12% (n = 300,000) | AID 2314; in the data active means max response mostly above about 13%, no sharp cut-off; inactive means mostly below about 14%; further: read at 38.3 µM for the half of the compounds with a filed dose; 0% is about no effect
HCMV inh = human cytomegalovirus inhibition; activity change, negative = inhibition, % at 57.5 µM; AID 1259415; actives 4.5% (n = 410,000); HFF cells, HCMV-luciferase reporter, 72 h; active compounds read low; in the data active means activity change below about -60%; inconclusive means no clear call, values can overlap the other calls; inactive means above about -39%; further: on the % scale 0 is the no-effect control and ±100 the full control effect
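Compounds were evaluated in HFFs infected with an HCMV luciferase reporter virus (MOI 1 PFU/cell). Luciferase in lysates collected 72 h post infection served as the replication measure.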
Pf growth 48h = P. falciparum growth inhibition at 48 hours (one generation); P. falciparum luciferase growth in erythrocytes, 48 h; Potency, µM (top dose mostly 28.7 µM), for inactives: at the top dose activity change, negative = inhibition, actives largely listed as inhibitors; actives 5.9% (n = 310,000); further: potency means the concentration at half of the fitted maximal effect; on the % scale 0 is the no-effect control and ±100 the full control effect
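Cell-based growth assay: transgenic P. falciparum expressing firefly luciferase, cultured in red cells within RPMI 1640 containing 0.5% w/v Albumax, 24 mM bicarbonate and gentamycin. A drop in luciferase activity indicates inhibition.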
HCV inh = HCV inhibition | Potency, µM (titrated, usually from 41.8 µM), for the others: at the top dose activity change, negative = inhibition, most hits filed as inhibitors | actives 3.4% (n = 340,000) | Huh7.5.1 HCVcc-Cre infection, luciferase reporter, 44 h | AID 651820; further: potency means the concentration at half of the fitted maximal effect; on the % scale 0 is the no-effect control and ±100 the full control effect
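HCVcc-Cre virus at an moi near 0.5 was added right after compound to cells cultured 4 h from seeding (1,000 cells/well). Luciferase activity was determined 44 h later, 15 min after substrate addition at RT.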
* = called active by the depositor; i = inactive; ? = inconclusive; · = not tested or not shown. In the library only some 21% were active in any assay of this set; here they are far more common. Unless noted, the call rests on the fitted dose curve; in most records, active means well fitted inhibition curve with a large enough effect; inconclusive means small, poorly fitted or top-dose-only effect, or another doubt; inactive means no such curve, though single readings can be large or run the other way.

SMILES	Pf growth 96h	Shiga toxin inh	Cycloheximide cs	HCMV inh	Pf growth 48h	HCV inh
CC1(C)Cc2c(sc3[nH]c(=S)[nH]c(=O)c23)CO1	?	-7	-5	2	48%	?
O=C(c1ccc(-c2nnc(Nc3ccccc3)c3ccccc23)cc1)N1C[C@H]2C[C@H](C1)c1cccc(=O)n1C2	3.7µM*	-8	-2	-34	13µM*	5%
Cc1ccc(SCCC(=O)Nc2ccccc2Br)cc1	1%	56*	16*	?	14%	0%
CN(c1ccccc1C(=O)Nc1ccc2c(c1)OCO2)S(C)(=O)=O	65%	16	1	17	-18%	0%
COc1ccccc1CNC(=O)CN1C(=O)CSc2ccc(S(=O)(=O)N3CCCC3)cc21	?	-2	6	-1	13µM*	-13%
O=C(COc1ccccc1Cl)N1CCc2ccccc21	5%	101*	41*	168	69%	-18%
COc1ccc(CCC(=O)OCC(=O)Nc2ccccc2)cc1	99%	68	20*	-12	58%	14%
Cc1ccc(Nc2cc(=O)[nH]c(=O)[nH]2)cc1C	26%	-9	-2	-39	?	-8%
Cc1[nH]c2ccccc2c1CC(=O)Nc1ccc(N(C)c2cccnc2)c(-c2cccc(Cl)c2)c1	·	·	·	0	·	·
COc1ccccc1NC(=O)c1cc(-c2cc(OC)c(OC)c(OC)c2)nc2ccccc12	?	12	6	-6	4.7µM*	?
COc1ccc(C(=O)NCC(c2ccco2)N(C)C)cc1S(=O)(=O)NCc1ccc(Cl)cc1 (configuration not stated)	?	·	·	?	?	8%
CCc1cccc(NC(=O)C(Cc2ccccc2)NS(=O)(=O)c2cccs2)c1 (configuration not stated)	·	·	·	-12	·	·
COc1ccc(OCC(=O)Nc2cccc(-c3nc4ccccc4[nH]3)c2)cc1	12µM*	20	14*	82	?	?
Cc1nc2c(-c3ccccc3)c(C)nn2c(C)c1CCC(=O)NCc1ccco1	-2%	10	4	-98*	?	5%
NC(=O)c1ccc(NC(=O)COC(=O)CCC(=O)c2ccc(Cl)cc2)cc1	22%	-22	1	-31	23%	7%
N=C1C(c2ccccc2)=C(O)CN1c1cccc(S(=O)(=O)N2CCCCC2)c1	?	-6	-1	-22	?	-3%
O=C(CSc1nnc(-c2ccccc2)c(-c2ccccc2)n1)Nc1ncc(Cl)cc1Cl	?	34*	18*	-9	10%	8%
COc1ccccc1Cc1c(C2CCCCC2)nc2c(C)cc(Br)cn12	·	·	·	11	·	·
Cn1c(=O)oc2cc(S(=O)(=O)NCCC(=O)Nc3ccc4c(c3)OCCO4)ccc21	·	14	20*	9	4%	9%
COc1ccc(C2/C=C\CN(CC(C)C)C(C)C(=O)N2Cc2ccc(F)cc2)cc1 (configuration not stated)	·	142*	31*	·	·	·
COc1ccc(C2/C=C\CN(C(=O)c3ccccc3)[C@H](Cc3ccccc3)C(=O)N2Cc2ccc(F)cc2)cc1 (some centres not stated)	?	0	-2	-63*	?	?
COc1ccc(C(=O)/C=C/Nc2ccc(S(=O)(=O)Nc3cccc(C(C)=O)c3)cc2)cc1	?	93*	39*	-72*	?	11µM*
COc1ccc(-c2cn(Cc3cccc(OC)c3)nn2)cc1	-42%	82*	29*	35	-78%	?
O=C(Nc1ccc(F)c(Cl)c1)C1CCCC1	·	·	·	?	·	-3%
Cc1ccc(S(=O)(=O)N(C)C)cc1NC(=O)COC(=O)Cc1ccccc1F	1%	·	·	-15	?	6%
SMILES	Pf growth 96h	Shiga toxin inh	Cycloheximide cs	HCMV inh	Pf growth 48h	HCV inh
COCCNC(=O)C(c1ccco1)N(C(=O)Cn1nnc2ccccc21)c1cc(C)ccc1C (configuration not stated)	·	-8	-3	-7	·	4%
COCC(C)NC(=O)Cc1ccc(Cl)cc1 (configuration not stated)	17%	-8	-3	-7	29%	16%
O=C(Nc1ccc2[nH]c(=S)sc2c1)Nc1ccccc1F	118%	70*	70*	5	338%	-19%
COc1ccc(CC(=O)NNC(=O)CCc2ccccc2)cc1OC	13µM*	12	-4	-14	51%	22%
Clc1ccc2c(c1)CCc1cccnc1C2=C1CCNCC1	?	-11	-6	·	13µM*	·
Cc1cccc2c1NC(=O)/C2=C\C(=O)c1cccs1	-25%	-7	15*	-10	·	30%
COc1ccc(/C=C2\SC(=S)N(CC(=O)OCC(=O)Nc3cc(Cl)cc(Cl)c3)C2=O)cc1	22%	-6	2	-15	18%	-5%
CC1CCCCC1NC(=S)Nc1cccc(S(=O)(=O)N(C)C)c1 (configuration not stated)	-28%	13	-9	-68*	?	3%
CC(=O)n1c2c(c3ccccc31)OC(N)=C(C#N)C2c1ccc(C(C)C)cc1 (configuration not stated)	91%	83*	46*	-9	21%	3%
O=C(COc1ccccc1C(=O)c1cnn(-c2ccccc2)c1)Nc1ccccc1	-10%	78	21*	43	128%	?
NC(=O)CSc1nnc(-c2ccccn2)n1N	2%	36	0	2	28%	1%
O=C(O)c1cccc(NC(=O)c2ccc3c(c2)C(=O)N(CC2CCCO2)C3=O)c1 (configuration not stated)	5%	-4	1	-108*	·	2%
COc1cc2oc(=O)cc(CN3CCN(c4ccccc4F)CC3)c2cc1Cl	·	·	·	-4	·	·
CC(CC(=O)N1CCN(S(=O)(=O)c2ccc(Cl)cc2)CC1)n1cncn1 (configuration not stated)	30%	-10	-2	-10	-5%	-1%
CCOC(=O)C1=C(C)N=c2s/c(=C\c3ccc(OC(C)=O)c(OCC)c3)c(=O)n2C1/C=C/c1ccccc1 (configuration not stated)	20%	-6	-2	·	10µM*	-24%
Cc1ccc(NC(=S)/N=C(\N)Nc2nc(C)c3ccccc3n2)cc1C	2.3µM*	20	22*	-35	12µM*	11µM*
Nc1n[nH]c(CO)n1	38%	-14	-2	-24	-1%	14%
CCOP(=O)(c1ccccc1)c1nc(-c2ccccc2C)oc1NCc1ccccc1 (configuration not stated)	?	20	-3	-2	12µM*	5%
Cc1cccc(NC(=O)Cn2cc(C(=O)c3ccccc3)c3ccccc32)c1	·	·	·	-80*	·	·
Nc1ncnc2c1ncn2[C@@H]1O[C@H](CO)C[C@H]1O	·	·	·	-3	·	10µM*
CC12CN3CC(C)(CN(C1)C3c1ccc(Cl)cc1Cl)C2O (configuration not stated)	0%	16	8	-13	21%	?
O=C(CC(C(=O)c1ccccc1)c1ccccc1)c1ccccc1 (configuration not stated)	·	·	·	-35	·	-26%
O=C(Nc1ccc(Br)c2ccccc12)c1ccc2ccccc2c1O	9.3µM*	44*	22*	-100*	12µM*	?
CCc1ccc(OCCNC(=O)c2cc(SC)ccc2Cl)cc1	48%	-2	-3	6	38%	5%
